Results on 6 compounds are retold here after PubChem BioAssay (NCI).

The panel holds about 83,000 compounds, 20% with a hit somewhere; the sample as a whole holds those more often.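 96-well plates, one dose, 48 hours. Percent growth reported; active if below 10.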 Unmarked numbers belong to inactive results. Active and inactive are the calls of the source.

What all share (test): NCI-60 one-dose screen, 48 h (100 = growth as untreated, 0 = no growth, -100 = all killed)
The subject of experiment [1] is HCT-15 colon. Conditions: 10 µM unless noted.
Experiment [2] concerns HT29 colon. To be noted: 10 µM unless noted.
Experiment [3] relates to SNB-75 CNS. To be noted: 10 µM unless noted.
In experiment [4] the test system is SNB-19 CNS. To be noted: 10 µM unless noted.
Experiment [5] deals with U251 CNS. To be noted: 10 µM unless noted.
Experiment [6] deals with PC-3 prostate. To be noted: 10 µM unless noted.
For experiment [7], the system named is SK-MEL-5 melanoma. Conditions: 10 µM unless noted.
The test system of experiment [8] is UACC-62 melanoma. To be noted: 10 µM unless noted.
Experiment [9] concerns LOX IMVI melanoma. Conditions: 10 µM unless noted.
Experiment [10] has as its system SK-MEL-28 melanoma. To be noted: 10 µM unless noted.
Experiment [11] deals with SK-MEL-2 melanoma. Conditions: 10 µM.
The test system of experiment [12] is EKVX NSCLC. Conditions: 10 µM unless noted.
Experiment [13] deals with SN12C renal. To be noted: 10 µM unless noted.
The test system of experiment [14] is UO-31 renal. To be noted: 10 µM unless noted.
In experiment [15] the test system is TK-10 renal. Conditions: 10 µM unless noted.
The subject of experiment [16] is ACHN renal. To be noted: 10 µM unless noted.
Experiment [17] deals with A498 renal. To be noted: 10 µM unless noted.
For experiment [18], the system named is CCRF-CEM leukemia. Conditions: 10 µM unless noted.
The subject of experiment [19] is MOLT-4 leukemia. To be noted: 10 µM unless noted.

With `C[N+](C)(CCOC(c1ccccc1)c1ccccc1)CC(=O)OCc1ccccc1`, the growth is 99.3% in experiment [1]; 101% in [2]; 76% in experiment [3]; 106% in experiment [4]; 106% in experiment [5]; 98.3% in experiment [6]. Besides, the growth in experiment [7] was 98.1%; in [8], 104%; in experiment [9], 101%; in experiment [10], 106%; in experiment [11], 105%; in [12], 101%. Further, the growth in experiment [13] is 105%; in experiment [14], 86.9%; in experiment [15], 96%; in [16], 111%; in experiment [17], 114%; in [18] it was 122%. The growth in experiment [19] is 116%.

Regarding `Cc1cc2c(-c3nc4ccccn4c3N)c(O)c(O)cc2c(O)c1-c1c(C)cc2c(-c3nc4ccccn4c3N)c(O)c(O)cc2c1O`, the growth is 17.8% in experiment [1]; 8.01% (active) in experiment [2]; 18% in experiment [3]; 12.8% in experiment [4]; 8% (active) in experiment [5]; 16.3% in experiment [6]. For the same compound, the growth in experiment [7] is -7.68% (active); in experiment [8], 5.54% (active); in [9], 7.21% (active); in [10], 38.3%; in [11], -20.6% (active); in experiment [12], 21.8%. Moreover, the growth in experiment [13] is 10.1%; in experiment [14], 31.2%; in experiment [15] it was 11.9%; in experiment [16] it was 17.4%; in experiment [17] it was 2.77% (active); in [18] it was 23.1%. Also, the growth in [19] is 23.5%.

As to `C=CCCCC(=O)CCC(=O)OCC1O[C@@H](O[C@@H]2C(O)[C@@H](OC(C)=O)C(C)O[C@H]2O[C@H](CC=C)CCCCC)C(O)[C@@H](OC(=O)/C(C)=C/C)[C@@H]1OC(=O)/C=C/c1ccccc1` (some centres undefined), the growth was 20.6% in [1]; 0.411% (active) in experiment [2]; 30.1% in [3]; 45.7% in [4]; 11% in experiment [5]; 31.3% in experiment [6]. Besides, the growth in [7] is -71.5% (active); in experiment [8], 20.1%; in experiment [9], -52.9% (active); in [10], 33%; in experiment [11] it was 4.44% (active); in experiment [12], 30.5%. Moreover, the growth in [13] is 3.86% (active); in experiment [14] it was 24.5%; in experiment [15] it was 27%; in experiment [16] it was 23.4%; in experiment [17], 52.5%; in experiment [18], 29.2%. In addition, the growth in experiment [19] is 26.7%.

As for `COC(=O)[C@@H](C)CNS(=O)(=O)N(c1cc(C(F)(F)F)cc(C(F)(F)F)c1)C1CCN(Cc2ccc(F)cc2)CC1`, the growth in experiment [1] was 27.9%; in experiment [2] it was 19.5%; in experiment [3], 65.4%; in experiment [4], 67.7%; in experiment [5] it was 52.3%; in experiment [6] it was 45.4%. For the same compound, the growth in experiment [7] was 29.9%; in experiment [8], 69.1%; in experiment [9] it was 48.2%; in experiment [10] it was 82.9%; in experiment [11], 81.7%; in experiment [12] it was 74.6%. The growth in experiment [13] is 36.8%; in experiment [14] it was 44%; in experiment [15], 89%; in experiment [16] it was 86.4%; in experiment [17] it was 66%; in [18], 56.6%. For the same compound, the growth in experiment [19] was 58.2%.

As for `Cc1ccc(NC(=O)NC(=O)CSc2nc3ccccc3nc2C)cc1`, the growth was 89% in experiment [1]; 67.5% in [2]; 70.8% in experiment [3]; 80.8% in experiment [4]; 84.2% in experiment [5]; 67% in experiment [6]. Moreover, the growth was 38.7% in experiment [7]; 52.5% in experiment [8]; 58.8% in [9]; 75.2% in experiment [10]; 68.3% in experiment [11]; 59.6% in [12]. Further, the growth is 73.7% in experiment [13]; 64.5% in [14]; 82.3% in [15]; 75.6% in [16]; 69.2% in experiment [17]; 58.9% in experiment [18]. For the same compound, the growth in [19] was 74.3%.

`C=CC[n+]1c(/C=C2\Sc3ccccc3N2C)sc(-c2ccccc2)c1-c1ccccc1`: the growth in experiment [1] is 26.2%; in experiment [2] it was 6.28% (active); in experiment [3] it was 12%; in [4], 26.8%; in [5], 15.1%; in experiment [6], 17.9%. The growth in [7] is -97.8% (active); in [8], 13.8%; in experiment [9], 10.9%; in experiment [10], 33.5%; in [11] it was -15.5% (active); in experiment [12], 16.5%. The growth in [13] is 8.01% (active); in experiment [14] it was 6.58% (active); in experiment [15] it was -6.28% (active); in experiment [16], 8.86% (active); in [17] it was 7.29% (active); in [18], 23.2%. Further, the growth in [19] is -4.71% (active).
